Assay results as given in PubChem BioAssay (NCATS).
Inconclusive results are not listed. Where a call stands in place of a potency, no number is given. The source made the active and inactive calls. Unless noted, calls come from the whole dose curve; as a rule, active = well fitted curve in the direction sought with a large enough effect; inconclusive = small, poorly fitted or top-dose-only effect, or another doubt; inactive = no such curve, though single readings can be large; an effect the other way counts as inactive or inconclusive.

How the values were obtained:
[1] = molecular target: Calcium and integrin-binding protein 1 (Homo sapiens) (UniProt Q99828); experiment: Primary qHTS for Identification of Calcium Integrin Binding Protein 1 (CIB1) Competitor (AID 1508620);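 note: GST tagged CIB1 binding a fluorescein labelled alphaIIb integrin peptide tracer; top concentration of the series differs between compounds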
Sequence of Calcium and integrin-binding protein 1 (Homo sapiens) (Q99828 whole entry, looked up): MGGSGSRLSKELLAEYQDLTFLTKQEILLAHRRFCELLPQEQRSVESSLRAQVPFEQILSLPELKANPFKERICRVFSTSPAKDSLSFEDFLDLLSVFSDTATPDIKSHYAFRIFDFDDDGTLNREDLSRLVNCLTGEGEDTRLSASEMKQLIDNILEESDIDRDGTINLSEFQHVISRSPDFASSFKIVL
Summary of the method: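 Fluorescence polarization competition: GST-tagged CIB1 (1 uM final) preincubated with compound 15 min at room temperature, then FITC-labelled alphaIIb peptide (100 nM final) added. After 15 min at room temperature, polarization read at Ex 480/Em 540.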

[2] = Primary qHTS for small molecule stabilizers of the endoplasmic reticulum resident proteome: Secreted ER Calcium Modulated Protein (SERCaMP) assay (AID 1508630)
Summary of the method: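 GLuc-SERCaMP-expressing SH-SY5Y cells, pretreated 16 h with compound, are challenged with thapsigargin to empty ER calcium stores; after 4 h, coelenterazine is added directly to the medium and luminescence is imaged.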

[3] = A High-Content qHTS Against Drug Library for the Identification of Small Molecules that Inhibit DYT1 Early Onset Primary Dystonia-Associated Cell Pathology (AID 1645839; calls by dose curve; note: series mostly up to about 46 µM)
Summary of the method: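 Flp-In T-REx 293 cells with tetracycline-inducible EGFP-delE hTOR1A (WT EGFP-hTOR1A as reference), 800 cells/well; compound added with tetracycline, 48 h at 37 C. Fixed, permeabilized cells imaged; %pathology (punctate TorsinA) primary, cell count counterscreen.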

[4] = molecular target: Cytochrome P450 2D6 (Homo sapiens) (UniProt P10635); experiment: Cytochrome P450 family 2 subfamily D member 6 (CYP2D6) small molecule antagonists: luciferase biochemical (cell-free) qHTS assay (AID 1645840; active = well fitted curve in the direction sought with a large enough effect in the repeat runs; an effect the other way counts as inactive or inconclusive; note: nearly all actives have a fitted effect of over 55% in size; note: potency is the fitted concentration of half-maximal effect)
Sequence of Cytochrome P450 2D6 (Homo sapiens) (P10635 whole entry, looked up): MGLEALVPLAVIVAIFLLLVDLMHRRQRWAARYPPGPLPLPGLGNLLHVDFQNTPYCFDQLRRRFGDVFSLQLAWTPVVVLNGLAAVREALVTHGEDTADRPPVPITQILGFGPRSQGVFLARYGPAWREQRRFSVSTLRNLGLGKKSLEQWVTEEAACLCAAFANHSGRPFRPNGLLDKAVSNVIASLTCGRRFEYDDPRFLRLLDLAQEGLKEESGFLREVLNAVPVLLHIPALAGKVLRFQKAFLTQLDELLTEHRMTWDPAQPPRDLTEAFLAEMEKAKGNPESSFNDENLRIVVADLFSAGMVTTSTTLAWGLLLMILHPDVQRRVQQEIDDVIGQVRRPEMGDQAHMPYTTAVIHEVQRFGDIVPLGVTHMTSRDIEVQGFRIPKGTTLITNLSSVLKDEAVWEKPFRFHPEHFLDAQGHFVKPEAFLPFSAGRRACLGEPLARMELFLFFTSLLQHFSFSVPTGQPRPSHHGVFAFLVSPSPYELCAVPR
Summary of the method: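 P450-Glo luminescent screen: recombinant CYP2D6 enzyme–proluciferin substrate mix preincubated with compound 10 min at room temperature, then NADPH regeneration added for 1 h at room temperature. Detection reagent added for 20 min; luciferin light read as relative luminescence units.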

Row | SMILES | outcome [1] | Potency [2] | Potency [3] | Potency [4]
1 | CC[C@H]1C=CC=CC[C@@H](C)[C@H](O)[C@@](C)(O)C(=O)[C@@H](C)[C@H](O)[C@@H](C)C(=O)[C@@H](C)[C@H](O)[C@@H](C)C=CC(=O)O[C@@H]2[C@@H](C)[C@H](CC1)O[C@]1(CC[C@H](C)[C@H](C[C@@H](C)O)O1)[C@H]2C | inactive | inactive | – | –
2 | C1CCC(NC2CCCCC2)CC1 | inactive | inactive | inactive | 1.23 µM (active)
3 | CC(C)[C@H]1C(=O)N[C@H](CO)Cc2c[nH]c3cccc(c23)N1C | inactive | inactive | – | –
4 | CN(C)[C@@H]1C(=O)C(C(N)=O)=C(O)[C@@]2(O)C(=O)C3=C(O)c4c(O)cccc4[C@@](C)(O)[C@H]3[C@H](O)[C@@H]12 | inactive | inactive | – | –
5 | CC(=Cc1csc(C)n1)[C@@H]1C[C@H]2O[C@]2(C)CCC[C@H](C)[C@@H](O)[C@@H](C)C(=O)C(C)(C)[C@@H](O)CC(=O)O1 | inactive | inactive | – | –
6 | CC(=O)O[C@@]12CO[C@H]1C[C@H](O)[C@@]1(C)C(=O)[C@H](O)C3=C(C)[C@@H](O)C[C@@](O)([C@@H](OC(=O)c4ccccc4)[C@@H]21)C3(C)C | inactive | inactive | – | –
7 | O=C(Nc1ccncc1)C(=O)c1cn(Cc2ccc(Cl)cc2)c2ccccc12 | inactive | inactive | – | inactive
8 | CC(=O)OCC1=C(C(=O)O)N2C(=O)[C@@H](N)[C@@H]2SC1 | inactive | inactive | – | –
9 | CCc1c(C(=O)C(N)=O)c2c(OCC(=O)O)cccc2n1Cc1ccccc1 | inactive | inactive | – | inactive
10 | CC(=CCCC1=CCC(C2=CC(=O)OC2O)OC1O)CCC1=C(C)CCCC1(C)C (stereo unspecified) | inactive | inactive | – | –
11 | CCN1CCN(C(=O)Cc2ccc(Nc3ncc(F)c(Nc4ccc(C(=O)Nc5ccccc5Cl)cc4)n3)cc2)CC1 | inactive | inactive | – | inactive
12 | CC(C)N[C@@H]1CCn2c(=O)[nH]c3cccc(c32)[C@@H]1O | inactive | inactive | – | –
13 | O=C(Oc1ccc([N+](=O)[O-])cc1)N1CCN(Cc2cccc(Oc3ccccc3)c2)CC1 | inactive | inactive | – | 2.68 µM (active)
14 | C[C@]12CC[C@H]3[C@@H](CCC4=CC(=O)CC[C@@]43C)[C@H]1CC[C@H]2OC(=O)CCC1CCCC1 | inactive | inactive | – | –
15 | C=C1C[C@H]2[C@H]3CCC(=O)[C@@]3(C)CC[C@@H]2[C@@]2(C)C=CC(=O)C=C12 | inactive | inactive | – | –
16 | COc1ccc(C(=O)c2c(C)n(CCN3CCOCC3)c3cc(I)ccc23)cc1 | inactive | inactive | – | –
17 | CN(C)NC(=O)CCC(=O)O | inactive | inactive | – | –
18 | C[C@]12CC[C@H]3[C@@H](CCC4=CC(=O)CC[C@@]43C)[C@H]1CC[C@H]2O | inactive | inactive | – | –
19 | Cc1c(N)nc([C@H](CC(N)=O)NC[C@@H](N)C(N)=O)nc1C(=O)N[C@H](C(=O)N[C@@H](C)[C@H](O)[C@@H](C)C(=O)N[C@@H](C(=O)NCCc1nc(-c2nc(C(=O)NCCC[S+](C)C)cs2)cs1)[C@@H](C)O)C(O[C@H]1O[C@H](CO)[C@H](O)[C@@H](O)[C@@H]1O[C@H]1O[C@H](CO)[C@@H](O)[C@H](OC(N)=O)[C@H]1O)c1cnc[nH]1 (stereo partly specified) | inactive | inactive | – | –
20 | Clc1ccccc1C(c1ccccc1)(c1ccccc1)n1cccn1 | inactive | inactive | – | –
21 | O=C(NCC1CCOCC1)c1cnc(Nc2ccc(Cl)cc2Cl)nc1C(F)(F)F | inactive | inactive | – | inactive
22 | COc1ccc(N(C(=O)Oc2c(C)cccc2C)c2ccnc(Nc3ccc(N4CCN(C)CC4)cc3)n2)c(OC)c1 | inactive | inactive | – | 1.9 µM (active)
23 | C[C@]12CC[C@@H]3[C@@H](CCC4=CC(=O)CC[C@@H]43)[C@@H]1CC[C@@H]2OC(=O)CCc1ccccc1 | inactive | inactive | – | –
24 | CC(=O)N(C)c1cccc(-c2ccnc3c(C(=O)c4cccs4)cnn23)c1 | inactive | inactive | – | inactive
25 | O=C(N[C@@H](COc1ccc2[nH]c(=O)[nH]c2c1)c1ccccc1)c1cccn(Cc2ccc(F)c(F)c2)c1=O | inactive | inactive | – | 4.25 µM (active)
26 | O=C(Oc1ccc([N+](=O)[O-])cc1)N1CCC(C(O)(c2ccc3c(c2)OCO3)c2ccc3c(c2)OCO3)CC1 | inactive | inactive | – | –
27 | O=S(=O)(CC1CS1)c1ccc(Oc2ccccc2)cc1 (stereo unspecified) | inactive | inactive | – | –
28 | C=C[C@@H]1CN2CCC1C[C@@H]2[C@@H](O)c1ccnc2ccccc12 (stereo partly specified) | inactive | inactive | – | –
